{"source": "PubChem BioAssay (NCI)", "note": "Compounds without any hit were thinned out: in the full panel of roughly 83,000, 20% have a hit.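 96-well plates, one dose, 48 hours. Percent growth reported; active if below 10.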 Activity calls are given as the source filed them."}
{"tested_on": "SF-295 CNS", "assay": "NCI-60 one-dose screen, 48 h (100 = growth as untreated, 0 = no growth, -100 = all killed)", "details": "10 µM unless noted"}
{"smiles": "CN(c1ncccc1CNc1nc(Nc2ccc3c(c2)CC(=O)N3)ncc1C(F)(F)F)S(C)(=O)=O", "growth": "11.8% (inactive)"}
{"smiles": "COc1cc2nccc(Oc3ccc(NC(=O)Nc4cc(C)on4)c(Cl)c3)c2cc1OC", "growth": "19% (inactive)"}
{"smiles": "COc1cccc(Nc2ncnn3ccc(CN4CC[C@@H](N)[C@H](O)C4)c23)c1", "growth": "72.9% (inactive)"}
{"smiles": "Cc1nc2cc(-c3nn(C(C)C)c4ncnc(N)c34)ccc2o1", "growth": "-53.9% (active)"}
{"smiles": "C[C@@H](N)c1ccc(C(=O)Nc2ccnc3[nH]ccc23)cc1", "growth": "61.5% (inactive)"}
{"smiles": "NC(=O)c1c(OCc2c(F)cc(Br)cc2F)nsc1NC(=O)NCCCCN1CCCC1", "growth": "-81% (active)"}
{"smiles": "CC(=O)OC(C(=O)c1ccccc1)c1ccccc1", "note": "(stereo unspecified)", "growth": "108% (inactive)"}
{"smiles": "O=C1NC(=O)[C@@H](c2cn3c4c(cccc24)CCC3)[C@@H]1c1c[nH]c2ccccc12", "growth": "19.2% (inactive)"}
{"smiles": "CCN(CC)c1cc2oc3cc(N)cc(=N)c-3nc2cc1C", "growth": "48.1% (inactive)"}
{"smiles": "CC(=O)C1CC(C)CCC1C(C)C", "note": "(stereo unspecified)", "growth": "120% (inactive)"}
{"smiles": "CCN1CCN(Cc2ccc(-c3cc4c(N[C@H](C)c5ccccc5)ncnc4[nH]3)cc2)CC1", "growth": "68.8% (inactive)"}
{"smiles": "O=c1[nH]c([C@@H]2CCCN2)nc2c1oc1ccc(Cl)cc12", "growth": "52.7% (inactive)"}
{"smiles": "C=CC(=O)Nc1cccc(Oc2nc(Nc3ccc(N4CCN(C)CC4)cc3)nc3ccsc23)c1", "growth": "23.9% (inactive)"}
{"smiles": "CCS(=O)(=O)N1CCN(c2ccc(Nc3ncc(C(N)=O)c(NC4CC4)n3)cc2)CC1", "growth": "61.9% (inactive)"}
{"smiles": "O=C(COc1ccc(/C=C2\\Cc3ccc(Cl)cc3C2=O)cc1)Nc1nccs1", "growth": "113% (inactive)"}
{"smiles": "CC(C)(C)c1cnc(CSc2cnc(NC(=O)C3CCNCC3)s2)o1", "growth": "11.6% (inactive)"}
{"smiles": "CS(=O)(=O)CCNCc1ccc(-c2ccc3ncnc(Nc4ccc(OCc5cccc(F)c5)c(Cl)c4)c3c2)o1", "growth": "-7.05% (active)"}
{"smiles": "Cc1cc(O)cc(-c2c(-c3ccnc(-c4cccnc4)c3)cnn2C)c1", "growth": "59.2% (inactive)"}
{"smiles": "CN1CCN(c2nc(C3=C(c4c[nH]c5ccccc45)C(=O)NC3=O)c3ccccc3n2)CC1", "growth": "98.7% (inactive)"}
{"smiles": "CC(=O)NCC(=O)N1[C@@H]2CC[C@H]1c1ccc(Nc3ncc(C(F)(F)F)c(NC4CCC4)n3)cc12", "growth": "60% [2.5 µM] (inactive)"}
{"smiles": "Cc1cc([C@@H](C)Nc2ccccc2C(=O)O)c2nc(N3CCOCC3)cc(=O)n2c1", "growth": "9.97% (active)"}
{"smiles": "Cc1cc(Oc2ccccc2)ccc1Nc1ncnc2ccc(-c3cnc(Cl)c(NS(C)(=O)=O)c3)cc12", "growth": "5.34% (active)"}
{"smiles": "CCN(CC)CCNC(=O)c1c(C)[nH]c(/C=C2\\C(=O)Nc3ccc(F)cc32)c1C", "growth": "67.3% (inactive)"}
{"smiles": "O=C(Nc1cnn2ccc(N3CCC[C@@H]3c3cc(F)ccc3F)nc12)N1CC[C@H](O)C1", "growth": "96.9% (inactive)"}
{"smiles": "COc1ccc(F)c(F)c1C(=O)c1cnc(NC2CCN(S(C)(=O)=O)CC2)nc1N", "growth": "8.69% (active)"}
{"smiles": "CN1C/C=C\\CCOc2cccc(c2)-c2ccnc(n2)Nc2cccc(c2)C1", "growth": "-86.3% (active)"}
